Compounds with a hit are over-represented: about 1.8% of the library has one in this group of screens.
PKD1 kinase inh: blocks activity of human protein kinase D1; Q15139; PKD1 kinase fluorescence polarization assay; inhibition, % (no concentration beside the values); 200,000 compounds, 0.056% hits; AID 797
HDAC3 inh: blocks human histone deacetylase 3 | 320,000 compounds, 0.15% hits | O15379 | AID 2718 | inhibition, % at 8.3 µM | recombinant HDAC3, fluorogenic peptide/trypsin coupled, fluorescence; in the data active = inhibition above about 26%, passing the limit was not always enough; inconclusive = no clear call, values can overlap the other calls
VLA-4 inh: inhibition in a human VLA-4 binding assay. inhibition, % (about 7 µM as worked out from the volumes in the protocol). P13612. 330,000 compounds, 0.2% hits. VLA-4 expressing cells, ligand binding flow cytometry
Pemphigus Ab inh: human desmoglein-3 autoantibody binding inhibition; 310,000 compounds, 0.48% hits; DSG3-coupled beads, scFv-anti-DSG3-GFP binding, flow cytometry; active compounds read low; P32926; AID 588358; binding (percent of control), % at 10 µM;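 active = binding more than 3 SD below its plate's average and above zero; inconclusive = below that plate limit but binding exactly zero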;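 also: hits lower antibody fragment binding to DSG3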
Target sequence (P32926 whole entry, looked up, the tested form may be a part): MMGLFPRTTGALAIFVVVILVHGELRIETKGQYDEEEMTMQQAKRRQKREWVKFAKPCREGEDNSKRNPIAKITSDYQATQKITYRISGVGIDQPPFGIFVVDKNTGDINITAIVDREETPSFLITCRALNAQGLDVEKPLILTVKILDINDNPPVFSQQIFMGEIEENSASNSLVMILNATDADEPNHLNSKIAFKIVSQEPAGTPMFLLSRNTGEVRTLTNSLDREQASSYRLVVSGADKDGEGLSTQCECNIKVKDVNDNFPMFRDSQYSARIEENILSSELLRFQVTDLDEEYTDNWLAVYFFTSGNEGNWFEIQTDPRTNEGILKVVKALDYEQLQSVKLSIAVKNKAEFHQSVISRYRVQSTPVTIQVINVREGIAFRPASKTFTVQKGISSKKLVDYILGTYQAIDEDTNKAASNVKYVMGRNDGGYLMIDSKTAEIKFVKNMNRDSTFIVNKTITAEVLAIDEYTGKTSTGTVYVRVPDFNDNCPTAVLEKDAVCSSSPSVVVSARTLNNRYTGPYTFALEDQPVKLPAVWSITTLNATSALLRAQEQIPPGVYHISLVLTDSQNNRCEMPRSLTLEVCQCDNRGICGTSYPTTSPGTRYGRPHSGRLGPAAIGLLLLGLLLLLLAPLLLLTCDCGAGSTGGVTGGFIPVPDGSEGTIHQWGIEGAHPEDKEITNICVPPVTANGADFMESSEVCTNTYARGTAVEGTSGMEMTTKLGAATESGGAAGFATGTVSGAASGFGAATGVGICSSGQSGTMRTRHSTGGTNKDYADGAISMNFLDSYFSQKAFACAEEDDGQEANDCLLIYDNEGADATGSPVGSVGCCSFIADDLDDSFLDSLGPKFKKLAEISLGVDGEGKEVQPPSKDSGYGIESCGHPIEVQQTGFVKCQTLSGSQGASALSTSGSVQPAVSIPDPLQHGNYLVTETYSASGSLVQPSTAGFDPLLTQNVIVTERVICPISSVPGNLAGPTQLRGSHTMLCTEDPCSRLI
GRK2 inh: human GRK2 inhibition via aptamer displacement; 330,000 compounds, 0.59% hits; inhibition of aptamer binding, % at 10 µM; bead flow cytometry, FAM-aptamer displacement from GRK2; P25098;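 active = inhibition of aptamer binding above 40%, roughly 3 SD of noise, on plates passing a quality check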;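 also: median bead fluorescence of bound FAM aptamer so fluorescent compounds give negative values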
LANA-H2A inh: blocks KSHV LANA binding to histone H2A/H2B. cell-free LANA-H2A/H2B peptide, fluorescence polarization. inhibition, % (concentration not given with the values). 320,000 compounds, 0.6% hits; in the data active = inhibition mostly above about 10%, no sharp cut-off; inactive = mostly below about 6.7%
* = called active by the depositor; ! = not confirmed by another sample. Rule as the data show it, unless noted: active = inhibition above about 50%; inactive = the rest.

Screening CC(Oc1ccc(F)cc1)C(=O)Nc1cccc(S(=O)(=O)N(C)c2ccccc2)c1 (stereo unspecified) returned Pemphigus Ab inh 103.
OC1(c2ccccc2)CC(c2ccccc2)c2ccccc2O1 (stereo unspecified) was read as Pemphigus Ab inh 49*.
For CC(C)c1nc(C(=O)N2CCc3c([nH]c4ccccc34)C2c2ccccn2)cs1 (stereo unspecified) the results were PKD1 kinase inh -4, HDAC3 inh 19, VLA-4 inh -7, Pemphigus Ab inh 103, GRK2 inh 0 and LANA-H2A inh 14*.
NC(=O)c1c(NC(=O)C2CC=CCC2C(=O)O)sc2c1CCCCC2 (stereo unspecified) was read as HDAC3 inh 3, VLA-4 inh -7, Pemphigus Ab inh 94, GRK2 inh 48* and LANA-H2A inh 3.
Screening O=S(=O)(c1ccc(F)cc1)N1CCN(C(=S)NC2CC2)CC1 returned HDAC3 inh -6, VLA-4 inh 4, Pemphigus Ab inh 107, GRK2 inh 1 and LANA-H2A inh 6.
For O=C1/C(=C/C=C/c2ccco2)SC(=S)N1c1ccc(O)cc1 the results were HDAC3 inh 4, VLA-4 inh 7, Pemphigus Ab inh 78*, GRK2 inh 16 and LANA-H2A inh 7.
Screening Cc1ccc(NC2=C(Cl)C(=O)c3ccccc3C2=O)cc1 returned PKD1 kinase inh -10, HDAC3 inh -3, VLA-4 inh 21, Pemphigus Ab inh 91, GRK2 inh 0 and LANA-H2A inh -234.
`O=C(NCCCn1ccnc1)/C(=C\c1cccnc1)NC(=O)c1cccc(Br)c1` gave PKD1 kinase inh -5, HDAC3 inh -2, VLA-4 inh 5, Pemphigus Ab inh 128, GRK2 inh 66* and LANA-H2A inh 3.
`CCCC(=O)n1nc(-c2ccco2)nc1SCc1ccccc1` gave PKD1 kinase inh -2, HDAC3 inh 48*, VLA-4 inh -7, Pemphigus Ab inh 110, GRK2 inh 1 and LANA-H2A inh 2.
`CCOc1ccc(N(CC(=O)Nc2cccc(N(C)S(C)(=O)=O)c2)S(=O)(=O)c2ccccc2)cc1` gave PKD1 kinase inh -6, HDAC3 inh 1, VLA-4 inh 14, Pemphigus Ab inh 102, GRK2 inh 0 and LANA-H2A inh 25*.
OCCN(CCO)c1nc(N2CCCCC2)c2nc(N(CCO)CCO)nc(N3CCCCC3)c2n1 was read as PKD1 kinase inh -3, VLA-4 inh -1, GRK2 inh 0 and LANA-H2A inh 79*.
Screening Cc1ccsc1/C=N/N1CCN(Cc2ccccc2)CC1 returned PKD1 kinase inh -4, HDAC3 inh 2, VLA-4 inh 8, Pemphigus Ab inh 102, GRK2 inh 4 and LANA-H2A inh 5.
For CC(C)c1ccccc1OCC(=O)Nc1ccccc1C(=O)N1CCOCC1 the results were HDAC3 inh 15, VLA-4 inh -4, Pemphigus Ab inh 107, GRK2 inh 3 and LANA-H2A inh 0.
Screening OC1(c2ccc(Cl)c(Cl)c2)C[n+]2ccccc2N1Cc1ccccc1 (stereo unspecified) returned HDAC3 inh -24, VLA-4 inh 4, Pemphigus Ab inh 105, GRK2 inh 0 and LANA-H2A inh -3.
For COc1cc(C2C3=C(CC(C)(C)CC3=O)OC3=C2C(=O)CC(C)(C)C3)cc([N+](=O)[O-])c1O the results were PKD1 kinase inh -2, HDAC3 inh -3, VLA-4 inh -5, Pemphigus Ab inh 98, GRK2 inh 0 and LANA-H2A inh 1.
COc1ccc(-c2cc(C(=O)N3CC4(C)CC3CC(C)(C)C4)no2)cc1OC (stereo unspecified) was read as PKD1 kinase inh 5, HDAC3 inh -6, VLA-4 inh -2, Pemphigus Ab inh 101, GRK2 inh 0 and LANA-H2A inh 55*.
Screening COc1cc(C2/C(=C(\O)c3ccc4c(c3)CC(C)O4)C(=O)C(=O)N2CCN2CCOCC2)cc(OC)c1OC (stereo unspecified) returned HDAC3 inh 4, VLA-4 inh 2, Pemphigus Ab inh 109, GRK2 inh 3 and LANA-H2A inh 2.
`CC(C)OC(=O)C(C)(C)Oc1ccc(C(=O)c2ccc(Cl)cc2)cc1` gave PKD1 kinase inh -3, HDAC3 inh 15, VLA-4 inh 11, GRK2 inh 1 and LANA-H2A inh 35*!.
`O=C(O)c1cc(-n2nnnc2SCc2ccccc2F)ccc1Cl` gave PKD1 kinase inh -1, HDAC3 inh -1, VLA-4 inh 6, Pemphigus Ab inh 74*, GRK2 inh 6 and LANA-H2A inh -8.
Screening COCc1cc(C)n(CC(=O)Nc2ccc(Cl)cc2Cl)c(=O)c1C#N returned PKD1 kinase inh -3, HDAC3 inh -5, VLA-4 inh 7, Pemphigus Ab inh -3.1*, GRK2 inh 2 and LANA-H2A inh 2.
CCN(CC)S(=O)(=O)c1cccc(NC(=O)c2cc(-c3cccs3)nn2-c2ccccc2)c1 was read as PKD1 kinase inh -5, HDAC3 inh 12, VLA-4 inh -11, Pemphigus Ab inh 102, GRK2 inh 0 and LANA-H2A inh -7.
For COC(CNC(=O)C(=O)NCC1OCCN1C(=O)c1ccc(Cl)cc1)OC (stereo unspecified) the results were PKD1 kinase inh -16, HDAC3 inh 2, VLA-4 inh -36, Pemphigus Ab inh 105, GRK2 inh 0 and LANA-H2A inh 11*.
Screening CCN(Cc1ccccc1)C(=O)Cn1c(=O)n(CCC(=O)N2CCCCC2)c(=O)c2sccc21 returned HDAC3 inh 6, VLA-4 inh 16, Pemphigus Ab inh 91, GRK2 inh 0 and LANA-H2A inh 4.
O=S(=O)(c1ccc(NCCOc2ccccc2)nc1)N1CCCC1 was read as HDAC3 inh 3, VLA-4 inh -3, GRK2 inh 0 and LANA-H2A inh -1.
For COc1ccc(C(=O)COC(=O)C(CCSC)NS(=O)(=O)c2ccc(Cl)cc2)cc1 (stereo unspecified) the results were PKD1 kinase inh -3, HDAC3 inh 13, VLA-4 inh 19, Pemphigus Ab inh 97, GRK2 inh 3 and LANA-H2A inh 176*.
O=C(c1cc(Cl)nc2ccccc12)N1CCN(Cc2ccc3c(c2)OCO3)CC1 was read as HDAC3 inh 2, VLA-4 inh 7, Pemphigus Ab inh 101, GRK2 inh 0 and LANA-H2A inh 21*.
For CCOc1c(Br)cc(C(=O)Nc2cccc(S(=O)(=O)N3CCOCC3)c2)cc1OC the results were Pemphigus Ab inh 96.
`Cc1ccc(NC(=O)CN(C)C(=O)COC(=O)[C@@H](NC(=O)c2ccccc2F)C(C)C)cc1` gave HDAC3 inh -2, VLA-4 inh -22, GRK2 inh 0 and LANA-H2A inh 2.
`Cn1c(=O)[nH]c(=O)c2c1nc(CN1CCN(c3ccc(F)cc3)CC1)n2CCN1CCOCC1` gave HDAC3 inh -4, VLA-4 inh 1, Pemphigus Ab inh 100, GRK2 inh 0 and LANA-H2A inh 1.
